Results filed as inconclusive are left out. The source made the active and inactive calls. Rule for the calls, unless noted: active = hit-call score of the fitted dose curve at least 0.9, where 1 is the maximum; inactive = score below 0.9.

Read-out in experiment [1]: Intercellular Adhesion Molecule 1 (ICAM1), ICAM1 (gene 3383)
Nature of the experiment: BSK_3C_ICAM1: BioMAP Diversity Plus: 3C Assay for Intercellular Adhesion Molecule 1 (ICAM1) Biomarker Activity (AID 2283003). Particulars: primary human endothelial cells (HUVEC); actives raise or lower the signal. The method, boiled down: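 Primary human umbilical vein endothelial cells in the BioMAP 3C system were exposed to chemicals for 24 h, then ICAM-1 was quantified by ELISA. Activity was fitted bidirectionally against the DMSO negative control baseline.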

Experiment [2] in a line: BSK_3C_Proliferation: Cell Proliferation Assessment in the BioMAP Diversity Plus: 3C Assay (AID 2283006).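 For AC50: potency may reflect either rise or fall in cell number versus DMSO.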 Particulars: primary human endothelial cells (HUVEC). The method, boiled down: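 Human umbilical vein endothelial cells were grown sub-confluent and exposed to chemical for 48 h, then fixed with 10% TCA and stained with 0.1% sulforhodamine B; absorbance at 560 nm gave relative cell number, fitted bidirectionally against DMSO baseline.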

In experiment [3] the target is Peroxisome proliferator-activated receptor gamma (Homo sapiens) (UniProt P37231). Briefly: ATG_PPARg_TRANS: Attagene TRANS-FACTORIAL HepG2 Assay for human Peroxisome Proliferator-activated Receptor-gamma (PPARg) (AID 2283007; active = hit-call score of the fitted dose curve at least 0.9, where 1 is the maximum). The method, boiled down:
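Read-out: reporter mRNA induction, detected by fluorescence after RT-PCR and capillary electrophoresis. Transiently transfected human HepG2 liver cells carrying a chimeric NR-Gal4 construct were dosed for 24 h; activity was fitted upward relative to DMSO.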

Experiment [4] has as its target Retinoic acid receptor RXR-alpha (Homo sapiens) (UniProt P19793). Briefly: ATG_RXRa_TRANS: Attagene TRANS-FACTORIAL HepG2 Assay for human Retinoid X Receptor alpha (RXRa) (AID 2283012; active = hit-call score of the fitted dose curve at least 0.9, where 1 is the maximum). The method, boiled down: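 HepG2 cells transiently transfected with multiplexed GAL4-UAS reporter units and chimeric NR-GAL4 fusions, dosed 24 h. Reporter mRNA measured by RT-PCR, FAM labelling, HpaI digestion and capillary electrophoresis; gain-of-signal fitted relative to DMSO baseline.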

Read-out in experiment [5]: E-selectin (Homo sapiens) (UniProt P16581)
Nature of the experiment: BSK_3C_Eselectin: BioMAP Diversity Plus: 3C Assay for Eselectin Biomarker Activity (AID 2283015).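 For outcome: cell surface E-selectin protein quantified by ELISA 24 h after dosing.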 Particulars: primary human endothelial cells (HUVEC); actives raise or lower the signal. The method, boiled down: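 E-selectin ELISA readout, fitted bidirectionally relative to DMSO, taken 24 h post-dosing in HUVEC cultures of the 3C system. Overt cytotoxicity tracked with sulforhodamine B staining of parallel wells.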

Read-out in experiment [6]: Interleukin-1 alpha (IL1a), IL1A (gene 3552)
Nature of the experiment: BSK_BE3C_IL1a: BioMAP Diversity Plus: BE3C Assay for Interleukin-1 alpha (IL1a) Biomarker Activity (AID 2283016). Particulars: primary human bronchial epithelial cells; actives raise or lower the signal. The method, boiled down:
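Human primary bronchial epithelial cells (BE3C system) were dosed with compound and IL-1a measured by ELISA 24 h later. Activity was fitted bidirectionally against DMSO baseline; cytotoxicity was tracked in parallel cultures by SRB total-protein staining.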

Read-out in experiment [7]: Monocyte Chemoattractant Protein-1 (MCP1), CCL2 (gene 6347)
Briefly: BSK_3C_MCP1: BioMAP Diversity Plus: 3C Assay for Monocyte Chemoattractant Protein-1 (MCP1) Biomarker Activity (AID 2283017). Particulars: primary human endothelial cells (HUVEC); actives raise or lower the signal. The method, boiled down:
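MCP-1 was measured by ELISA 24 h after dosing in primary HUVEC 3C cultures and fitted in both directions relative to DMSO; cytotoxicity was checked by SRB total-protein staining in parallel wells.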

Read-out in experiment [8]: Monocyte Chemoattractant Protein-1 (MCP1), CCL2 (gene 6347)
Briefly: BSK_4H_MCP1: BioMAP Diversity Plus: 4H Assay for Monocyte Chemoattractant Protein-1 (MCP1) Biomarker Activity (AID 2283018). Particulars: primary human endothelial cells (HUVEC); actives raise or lower the signal. The method, boiled down: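 Human umbilical vein endothelial cells (4H system) dosed with chemical; MCP-1 measured by ELISA 24 h after dosing. Bidirectional curve fitting against DMSO negative control as baseline; parallel SRB total-protein staining tracks overt cytotoxicity.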

Read-out in experiment [9]: Human Leukocyte Antigen - DR isotype (HLADR), HLA-DRA (gene 3122)
Briefly: BSK_3C_HLADR: BioMAP Diversity Plus: 3C Assay for Human Leukocyte Antigen - DR isotype (HLADR) Biomarker Activity (AID 2283019).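 For outcome: ELISA of cell-surface HLA-DR on HUVEC 24 h after dosing.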 Particulars: primary human endothelial cells (HUVEC); actives raise or lower the signal. The method, boiled down:
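Bidirectional fitting against DMSO was applied to the HLA-DR ELISA signal from human umbilical vein endothelial cells, 24 h post-dose. Cytotoxicity came from parallel SRB total-protein staining; 3C proliferation was counted by SRB at 48 h.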

Read-out in experiment [10]: Interleukin-8 (IL8), CXCL8 (gene 3576)
Briefly: BSK_3C_IL8: BioMAP Diversity Plus: 3C Assay for Interleukin-8 (IL8) Biomarker Activity (AID 2283020). Particulars: primary human endothelial cells (HUVEC); actives raise or lower the signal. The method, boiled down: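 Primary human umbilical vein endothelial cells (3C system) were exposed to test chemical for 24 h, then IL-8 was quantified by ELISA. Responses were fitted bidirectionally against DMSO vehicle as baseline.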

Read-out in experiment [11]: Monokine induced gamma interferon (MIG), CXCL9 (gene 4283)
Briefly: BSK_3C_MIG: BioMAP Diversity Plus: 3C Assay for Monokine induced gamma interferon (MIG) Biomarker Activity (AID 2283021).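 For AC50: MIG protein level measured by immunoassay in the treated endothelial cultures.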 Particulars: primary human endothelial cells (HUVEC); actives raise or lower the signal. The method, boiled down:
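Primary human umbilical vein endothelial cells in the 3C system were exposed to chemical for 24 h, after which MIG was quantified by ELISA. Activity was fitted bidirectionally against DMSO as negative control and baseline.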

Experiment [12] deals with human Retinoid X Receptor beta (RXRb), RXRB (gene 6257) (UniProt P28702). Briefly: ATG_RXRb_TRANS: Attagene TRANS-FACTORIAL HepG2 Assay for human Retinoid X Receptor beta (RXRb) (AID 2283013; active = hit-call score of the fitted dose curve at least 0.9, where 1 is the maximum). The method, boiled down:
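HepG2 cells transiently transfected with multiplexed reporter units driven by GAL4-UAS and exogenous chimeric NR-Gal4 proteins; treated 24 h. Reporter mRNA measured by RT-PCR, 6-FAM labelling and capillary electrophoresis; gain-of-signal fitted versus DMSO baseline.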

Experiment [13] has as its target human Thyroid Receptor alpha (THRa1), THRA (gene 7067) (UniProt P10827). Nature of the experiment: ATG_THRa1_TRANS: Attagene TRANS-FACTORIAL HepG2 Assay for human Thyroid Receptor alpha (THRa1) (AID 2283014; active = hit-call score of the fitted dose curve at least 0.9, where 1 is the maximum). The method, boiled down:
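Transcripts from GAL4-UAS-driven reporters, measured after 24 h compound exposure by RT-PCR plus capillary electrophoresis of 6-FAM-labeled fragments, were fitted for gain of signal relative to DMSO. Cells: transiently transfected HepG2 expressing NR-Gal4 chimeras.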

Experiment [14] concerns the target human Vitamin D Receptor (VDR), VDR (gene 7421) (UniProt P11473). Briefly: ATG_VDR_TRANS: Attagene TRANS-FACTORIAL HepG2 Assay for human Vitamin D Receptor (VDR) (AID 2283022; active = hit-call score of the fitted dose curve at least 0.9, where 1 is the maximum). The method, boiled down: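 Transactivation by an exogenous VDR-Gal4 chimera in transiently transfected HepG2 cells was measured as reporter transcript level 24 hours after chemical treatment. RT-PCR products were analysed by capillary electrophoresis and fitted in the positive direction relative to DMSO.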

The target of experiment [15] is Nuclear receptor subfamily 1 group I member 2 (Homo sapiens) (UniProt O75469). Nature of the experiment: ATG_PXR_TRANS: Attagene TRANS-FACTORIAL HepG2 Assay for human Pregnane X Receptor (PXR) (AID 2283008; active = hit-call score of the fitted dose curve at least 0.9, where 1 is the maximum). The method, boiled down:
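HepG2 cells transiently transfected with GAL4-UAS reporter units and PXR-Gal4 chimera, exposed 24 h. Reporter mRNA quantified by RT-PCR, fluorescent labelling, HpaI digestion and capillary electrophoresis; gain of signal vs DMSO.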

In experiment [16] the target is human RAR-related Orphan Receptor gamma (RORg), RORC (gene 6097) (UniProt P51449). Nature of the experiment: ATG_RORg_TRANS: Attagene TRANS-FACTORIAL HepG2 Assay for human RAR-related Orphan Receptor gamma (RORg) (AID 2283011; active = hit-call score of the fitted dose curve at least 0.9, where 1 is the maximum). The method, boiled down:
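Reporter transcripts from a transfected RORg-GAL4 chimera in HepG2 cells were quantified 24 h after dosing by RT-PCR, 6-FAM labelling, HpaI digestion and capillary electrophoresis; increases over DMSO baseline were fitted.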

Experiment [17] has as its target human Retinoic Acid Receptor beta (RARb), RARB (gene 5915) (UniProt P10826). Briefly: ATG_RARb_TRANS: Attagene TRANS-FACTORIAL HepG2 Assay for human Retinoic Acid Receptor beta (AID 2283004; active = hit-call score of the fitted dose curve at least 0.9, where 1 is the maximum). The method, boiled down:
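Induction of reporter mRNA from a chimeric RARb-Gal4 construct was measured by RT-PCR, FAM labelling, HpaI digestion and capillary electrophoresis. Measurements followed 24 h compound treatment of transiently transfected human HepG2 liver cells, with DMSO as baseline.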

Experiment [18] deals with Retinoic acid receptor alpha (Homo sapiens) (UniProt P10276). Briefly: ATG_RARa_TRANS: Attagene TRANS-FACTORIAL HepG2 Assay for human Retinoic Acid Receptor alpha (RARa) (AID 2283005; active = hit-call score of the fitted dose curve at least 0.9, where 1 is the maximum). The method, boiled down:
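HepG2 transiently transfected with multiplex GAL4-UAS reporter units including a human RARa–GAL4 chimera; 24 h compound exposure. Reporter mRNA quantified by RT-PCR, 6-FAM labeling and capillary electrophoresis; gain of signal versus DMSO.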

For experiment [19], the target named is human Retinoic Acid Receptor gamma (RARg), RARG (gene 5916) (UniProt P13631). Nature of the experiment: ATG_RARg_TRANS: Attagene TRANS-FACTORIAL HepG2 Assay for human Retinoic Acid Receptor gamma (RARg) (AID 2283009; active = hit-call score of the fitted dose curve at least 0.9, where 1 is the maximum). The method, boiled down: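 HepG2 cells transiently transfected with multiplexed reporter units expressing chimeric RARg-GAL4 and GAL4-UAS-driven reporters; 24 h compound exposure. Reporter mRNA quantified by RT-PCR with fluorescent labelling and capillary electrophoresis; gain-of-signal fitted relative to DMSO baseline.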
Sequence of human Retinoic Acid Receptor gamma (RARg), RARG (gene 5916) (P13631 whole entry, looked up, the tested form may be a part): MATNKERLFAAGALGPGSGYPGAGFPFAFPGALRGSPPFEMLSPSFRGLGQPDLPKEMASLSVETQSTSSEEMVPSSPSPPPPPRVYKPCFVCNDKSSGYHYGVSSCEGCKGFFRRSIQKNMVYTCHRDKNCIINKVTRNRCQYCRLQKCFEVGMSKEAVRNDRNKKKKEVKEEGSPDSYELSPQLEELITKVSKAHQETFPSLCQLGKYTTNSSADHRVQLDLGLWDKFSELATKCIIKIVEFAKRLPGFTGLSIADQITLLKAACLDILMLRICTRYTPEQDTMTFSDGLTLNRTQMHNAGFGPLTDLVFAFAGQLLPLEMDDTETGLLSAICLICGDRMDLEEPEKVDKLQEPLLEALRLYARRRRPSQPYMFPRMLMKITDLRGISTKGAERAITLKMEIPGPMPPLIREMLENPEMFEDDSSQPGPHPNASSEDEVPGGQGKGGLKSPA

Sequence of human Thyroid Receptor alpha (THRa1), THRA (gene 7067) (P10827 whole entry, looked up, the tested form may be a part): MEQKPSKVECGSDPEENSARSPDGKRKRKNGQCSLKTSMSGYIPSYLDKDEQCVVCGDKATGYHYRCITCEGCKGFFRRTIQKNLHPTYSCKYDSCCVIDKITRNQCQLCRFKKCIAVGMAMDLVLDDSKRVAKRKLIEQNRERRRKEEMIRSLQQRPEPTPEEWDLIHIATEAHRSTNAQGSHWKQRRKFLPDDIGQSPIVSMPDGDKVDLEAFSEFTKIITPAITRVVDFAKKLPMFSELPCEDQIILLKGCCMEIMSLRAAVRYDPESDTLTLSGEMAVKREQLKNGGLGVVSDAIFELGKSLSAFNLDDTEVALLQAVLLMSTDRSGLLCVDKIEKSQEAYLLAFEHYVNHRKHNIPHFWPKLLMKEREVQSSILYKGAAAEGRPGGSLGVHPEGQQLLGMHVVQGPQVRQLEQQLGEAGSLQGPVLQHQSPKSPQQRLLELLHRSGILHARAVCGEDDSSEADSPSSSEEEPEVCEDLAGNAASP
Sequence of human Retinoid X Receptor beta (RXRb), RXRB (gene 6257) (P28702 whole entry, looked up, the tested form may be a part): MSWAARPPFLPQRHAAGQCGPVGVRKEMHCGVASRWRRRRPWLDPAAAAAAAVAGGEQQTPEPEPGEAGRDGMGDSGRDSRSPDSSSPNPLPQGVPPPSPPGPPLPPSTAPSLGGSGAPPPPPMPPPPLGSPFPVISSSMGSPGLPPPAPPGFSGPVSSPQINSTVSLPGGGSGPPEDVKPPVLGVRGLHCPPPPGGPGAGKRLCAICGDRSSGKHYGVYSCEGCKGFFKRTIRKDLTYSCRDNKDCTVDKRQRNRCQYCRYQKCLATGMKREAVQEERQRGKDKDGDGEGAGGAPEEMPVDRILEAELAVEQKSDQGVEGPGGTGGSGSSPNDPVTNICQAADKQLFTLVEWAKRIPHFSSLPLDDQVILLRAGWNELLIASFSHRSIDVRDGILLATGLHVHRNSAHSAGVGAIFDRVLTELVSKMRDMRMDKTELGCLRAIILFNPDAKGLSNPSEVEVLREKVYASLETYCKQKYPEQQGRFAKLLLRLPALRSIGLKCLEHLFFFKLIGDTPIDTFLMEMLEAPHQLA
Sequence of Peroxisome proliferator-activated receptor gamma (Homo sapiens) (P37231 whole entry, looked up, the tested form may be a part): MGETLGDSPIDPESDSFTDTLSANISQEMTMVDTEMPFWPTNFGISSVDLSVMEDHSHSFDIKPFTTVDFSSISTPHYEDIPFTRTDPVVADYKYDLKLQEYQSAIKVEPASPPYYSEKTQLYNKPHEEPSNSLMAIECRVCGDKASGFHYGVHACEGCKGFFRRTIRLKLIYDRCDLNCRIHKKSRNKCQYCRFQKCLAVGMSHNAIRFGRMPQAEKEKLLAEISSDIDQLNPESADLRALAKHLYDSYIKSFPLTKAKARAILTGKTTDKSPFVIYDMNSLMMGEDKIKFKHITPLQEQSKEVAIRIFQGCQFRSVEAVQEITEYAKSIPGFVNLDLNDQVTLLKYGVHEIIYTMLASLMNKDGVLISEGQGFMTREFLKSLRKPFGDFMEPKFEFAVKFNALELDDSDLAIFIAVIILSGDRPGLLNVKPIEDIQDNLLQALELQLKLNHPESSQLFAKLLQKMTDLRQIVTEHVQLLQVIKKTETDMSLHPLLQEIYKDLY
Sequence of Nuclear receptor subfamily 1 group I member 2 (Homo sapiens) (O75469 whole entry, looked up, the tested form may be a part): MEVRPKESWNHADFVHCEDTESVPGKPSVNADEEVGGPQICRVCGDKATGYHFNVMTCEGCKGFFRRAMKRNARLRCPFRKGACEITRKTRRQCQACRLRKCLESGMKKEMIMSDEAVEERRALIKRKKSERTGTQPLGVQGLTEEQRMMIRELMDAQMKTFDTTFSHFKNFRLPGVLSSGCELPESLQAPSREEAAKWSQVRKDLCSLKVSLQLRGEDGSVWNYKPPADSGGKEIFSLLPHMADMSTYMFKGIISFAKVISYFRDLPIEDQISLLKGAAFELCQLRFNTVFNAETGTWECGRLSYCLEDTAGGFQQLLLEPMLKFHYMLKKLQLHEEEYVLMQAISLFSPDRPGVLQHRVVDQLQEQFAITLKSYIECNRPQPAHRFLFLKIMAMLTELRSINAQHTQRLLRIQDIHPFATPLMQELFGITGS
Sequence of E-selectin (Homo sapiens) (P16581 whole entry, looked up): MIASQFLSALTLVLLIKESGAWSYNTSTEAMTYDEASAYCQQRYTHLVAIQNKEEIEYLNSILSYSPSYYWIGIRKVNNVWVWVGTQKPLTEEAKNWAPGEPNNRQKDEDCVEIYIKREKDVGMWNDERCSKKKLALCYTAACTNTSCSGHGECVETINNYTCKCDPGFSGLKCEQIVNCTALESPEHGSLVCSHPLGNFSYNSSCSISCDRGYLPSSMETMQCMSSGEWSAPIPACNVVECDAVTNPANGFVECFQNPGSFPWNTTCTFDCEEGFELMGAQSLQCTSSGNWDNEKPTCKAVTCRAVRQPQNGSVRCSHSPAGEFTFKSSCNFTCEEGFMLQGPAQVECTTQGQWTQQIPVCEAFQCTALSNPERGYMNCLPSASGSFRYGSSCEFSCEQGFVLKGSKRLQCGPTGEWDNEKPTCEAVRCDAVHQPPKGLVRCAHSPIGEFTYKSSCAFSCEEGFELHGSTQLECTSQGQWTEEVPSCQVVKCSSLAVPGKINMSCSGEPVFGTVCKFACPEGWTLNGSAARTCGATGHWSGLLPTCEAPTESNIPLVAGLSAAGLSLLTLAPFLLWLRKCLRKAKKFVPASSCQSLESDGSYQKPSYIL
Sequence of Retinoic acid receptor RXR-alpha (Homo sapiens) (P19793 whole entry, looked up, the tested form may be a part): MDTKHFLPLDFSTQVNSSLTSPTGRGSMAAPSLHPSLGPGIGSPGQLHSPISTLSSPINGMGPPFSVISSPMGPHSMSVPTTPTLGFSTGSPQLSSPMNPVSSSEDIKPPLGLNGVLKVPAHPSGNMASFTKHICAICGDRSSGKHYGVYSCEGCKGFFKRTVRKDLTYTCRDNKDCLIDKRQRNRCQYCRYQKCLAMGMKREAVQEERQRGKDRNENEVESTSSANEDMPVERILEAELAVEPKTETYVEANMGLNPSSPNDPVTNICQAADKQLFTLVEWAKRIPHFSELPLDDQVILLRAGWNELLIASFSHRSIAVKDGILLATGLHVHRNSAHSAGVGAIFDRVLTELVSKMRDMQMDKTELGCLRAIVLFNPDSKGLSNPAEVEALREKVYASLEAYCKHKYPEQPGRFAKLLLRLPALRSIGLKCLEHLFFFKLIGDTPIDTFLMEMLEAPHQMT
Sequence of human RAR-related Orphan Receptor gamma (RORg), RORC (gene 6097) (P51449 whole entry, looked up, the tested form may be a part): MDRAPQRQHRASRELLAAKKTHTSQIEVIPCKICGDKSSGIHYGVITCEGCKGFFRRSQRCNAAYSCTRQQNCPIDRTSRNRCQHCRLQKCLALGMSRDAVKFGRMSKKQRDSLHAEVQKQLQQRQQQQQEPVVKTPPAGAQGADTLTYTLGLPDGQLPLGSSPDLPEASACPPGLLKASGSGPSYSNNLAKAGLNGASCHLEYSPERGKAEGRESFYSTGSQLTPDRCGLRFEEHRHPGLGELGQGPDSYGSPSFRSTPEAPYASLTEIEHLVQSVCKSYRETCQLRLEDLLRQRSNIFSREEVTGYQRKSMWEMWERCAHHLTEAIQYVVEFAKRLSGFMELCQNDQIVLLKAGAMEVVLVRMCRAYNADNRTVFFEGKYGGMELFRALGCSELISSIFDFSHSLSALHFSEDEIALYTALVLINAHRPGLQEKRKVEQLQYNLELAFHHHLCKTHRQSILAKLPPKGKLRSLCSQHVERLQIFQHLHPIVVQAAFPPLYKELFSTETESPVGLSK
Sequence of Retinoic acid receptor alpha (Homo sapiens) (P10276 whole entry, looked up, the tested form may be a part): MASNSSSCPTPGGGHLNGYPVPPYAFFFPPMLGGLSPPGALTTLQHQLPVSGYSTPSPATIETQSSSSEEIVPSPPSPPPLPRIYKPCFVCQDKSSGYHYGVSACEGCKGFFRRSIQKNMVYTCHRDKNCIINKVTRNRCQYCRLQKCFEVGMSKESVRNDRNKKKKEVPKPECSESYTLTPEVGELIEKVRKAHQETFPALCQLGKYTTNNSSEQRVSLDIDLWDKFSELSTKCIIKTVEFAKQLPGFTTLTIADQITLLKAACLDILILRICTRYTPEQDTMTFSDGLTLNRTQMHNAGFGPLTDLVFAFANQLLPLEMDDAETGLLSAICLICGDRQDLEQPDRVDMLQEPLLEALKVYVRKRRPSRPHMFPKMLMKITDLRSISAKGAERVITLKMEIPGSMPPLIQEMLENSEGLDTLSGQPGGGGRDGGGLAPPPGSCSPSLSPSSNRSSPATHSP
Sequence of human Retinoic Acid Receptor beta (RARb), RARB (gene 5915) (P10826 whole entry, looked up, the tested form may be a part): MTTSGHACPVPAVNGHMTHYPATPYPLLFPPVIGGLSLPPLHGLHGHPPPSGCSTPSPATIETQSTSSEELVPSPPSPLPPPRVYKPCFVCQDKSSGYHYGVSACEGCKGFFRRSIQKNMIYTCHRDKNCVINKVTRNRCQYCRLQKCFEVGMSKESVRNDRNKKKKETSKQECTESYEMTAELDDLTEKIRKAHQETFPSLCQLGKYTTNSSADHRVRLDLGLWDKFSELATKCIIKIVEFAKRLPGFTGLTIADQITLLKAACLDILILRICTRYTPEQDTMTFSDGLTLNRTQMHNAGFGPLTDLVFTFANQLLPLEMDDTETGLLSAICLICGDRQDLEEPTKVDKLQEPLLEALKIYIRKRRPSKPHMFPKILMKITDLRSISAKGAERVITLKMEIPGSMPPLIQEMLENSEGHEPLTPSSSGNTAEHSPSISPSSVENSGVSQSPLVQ

As for `N#CCCC(Br)(C#N)CBr` (centres undefined), the AC50 in experiment [1] is 11 µM (active); in experiment [2], 1.28 µM (active); in experiment [5], 10.6 µM (active); in experiment [6], 20 µM (active); in experiment [7] it was 7.55 µM (active); in experiment [8] it was 5.77 µM (active). Moreover, the AC50 in experiment [9] was 3.16 µM (active); in experiment [10] it was 8.39 µM (active); in [11], 12.7 µM (active). For the same compound, the outcome in [3] and in experiment [4] was inactive.
For `[Cl][Sn]([c]1ccccc1)([c]1ccccc1)[c]1ccccc1`, the AC50 was 0.318 µM (active) in [1]; 0.0518 µM (active) in experiment [2]; 0.0464 µM (active) in experiment [3]; 233 nM (active) in [4]; 0.965 nM (active) in experiment [12]; 0.154 µM (active) in experiment [5]. Besides, the AC50 in [6] is 0.126 µM (active); in experiment [7], 0.292 µM (active); in experiment [8], 0.066 µM (active); in [9], 0.0817 µM (active); in [11], 0.436 µM (active). In addition, the outcome in experiment [13] and in [14] was inactive.
Take `Oc1c(Cl)cc(Cl)cc1Cl`: the outcome in [1], in experiment [2], in [15], in experiment [16], in experiment [13] and in experiment [5] was inactive. Also, the outcome in experiment [6], in [8], in [9] and in experiment [11] was inactive. The AC50 in experiment [3] is 42.5 µM (active).
Regarding `CCNc1nc(NCC)nc(SC)n1`, the compound was classed as inactive in experiment [17], in experiment [18], in [3], in experiment [15], in [19] and in experiment [12]. In addition, the outcome in [13] was inactive.
For `Oc1ccc(Cc2ccc(O)cc2)cc1`, the result in experiment [1], in experiment [2], in experiment [15], in experiment [4], in [12] and in [13] was inactive. Besides, the result in experiment [5], in experiment [6], in experiment [8], in experiment [9] and in experiment [11] was inactive. Further, the AC50 in experiment [3] is 15.8 µM (active).
